Common to all, as to type: functional
The target of assay [1] is Solute carrier family 2, facilitated glucose transporter member 1 (Homo sapiens) (UniProt P11166). Kind of assay: ST_JUDE_LEISH: Cytotoxicity at 2uM final concentration against transgenic Leishmania Mexicana promastigotes LmGLUT1 that are glucose transport deficient and complemented with the human glucose transporter GLUT1. Activity is measured by DNA content using SYBR green in vitro.

In assay [2] the target is Hexose transporter 1 (Plasmodium falciparum) (UniProt O97467). Description: ST_JUDE_LEISH: Cytotoxicity at 2uM final concentration against transgenic Leishmania Mexicana promastigotes LmPfHT that are glucose transport deficient and complemented with the Plasmodium falciparum hexose transporter. Activity is measured by DNA content using SYBR green in vitro.
Assay [3] addresses Glucose transporter (Leishmania mexicana) (UniProt O61059). Kind of assay: ST_JUDE_LEISH: Cytotoxicity at 2uM final concentration against transgenic Leishmania Mexicana promastigotes LmGT2 that are glucose transport deficient and complemented with the L. Mexicana glucose transporter 2. Activity is measured by DNA content using SYBR green in vitro.

Solute carrier family 2, facilitated glucose transporter member 1 (Homo sapiens), sequence (P11166 whole entry): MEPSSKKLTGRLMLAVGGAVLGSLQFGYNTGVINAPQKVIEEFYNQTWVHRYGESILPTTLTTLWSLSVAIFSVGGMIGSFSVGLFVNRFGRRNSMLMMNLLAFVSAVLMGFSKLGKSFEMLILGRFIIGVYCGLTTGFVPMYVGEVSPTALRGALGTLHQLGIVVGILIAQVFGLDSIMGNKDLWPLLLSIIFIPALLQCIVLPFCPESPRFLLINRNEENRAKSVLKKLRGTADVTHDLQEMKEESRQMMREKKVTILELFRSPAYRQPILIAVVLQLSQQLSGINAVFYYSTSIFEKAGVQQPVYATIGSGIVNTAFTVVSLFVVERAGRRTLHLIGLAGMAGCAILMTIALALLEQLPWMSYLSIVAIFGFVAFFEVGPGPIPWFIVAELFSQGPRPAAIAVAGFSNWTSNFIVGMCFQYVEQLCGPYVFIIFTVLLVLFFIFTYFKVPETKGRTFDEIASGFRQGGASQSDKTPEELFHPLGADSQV

For `O=C(CN1CCCC1)Nc1cccc(C(=O)Nc2cccc(C(F)(F)F)c2)c1`, the inhibition in assay [1] is 1.71%; in assay [2] it was 1.57%; in assay [3] it was 3.18%.
Take `CC(C)CNCc1cccc(-c2ccc(CN(C(=O)NCCc3ccccc3)C3CCN(Cc4ccccc4)CC3)cc2)c1`: the inhibition came to 75.8% in assay [1], 79.1% in assay [2] and 56.8% in assay [3].
Consider `CCCCC(=O)Nc1cc(=O)[nH]c2nc(-c3ccc(Cl)cc3)nn12`, for which the inhibition in assay [1] was -1.02%; in assay [2], 3.54%; in assay [3], -0.39%.
On the same counts, the results for `CC(CN1CCN(C)CC1)C(=O)Nc1cccc(-c2cccc(-c3nc4ccccc4[nH]3)c2)c1` (configuration not stated) are 4.45%, 4.44% and 2.44%.
As for `CC1CCN(Cc2c(O)ccc3c(O)c(-c4nc5ccccc5s4)c(=N)oc23)CC1`, the inhibition in assay [1] is 0.12%; in assay [2], 0.79%; in assay [3], -0.56%.
With `CCCCc1cc(NC2CCN(C)CC2)nc(Nc2ccccc2)n1`, the inhibition in assay [1] turned out to be 10.5%; in assay [2] it was 8.07%; in assay [3] it was 8.76%.
On to `Cc1cccn2c(=O)c3cc(C(=O)NC(C)c4ccccc4)c(=N)n(CCN4CCOCC4)c3nc12` (configuration not stated), for which the inhibition in assay [1] is 3.65%; in assay [2], 1.65%; in assay [3] it was -1.52%.
On the same counts, the results for `O=C(c1ccc(-c2ccc(-c3nc4cc(C(F)(F)F)ccc4[nH]3)s2)cc1)N1CCN(CCc2ccccc2)CC1` are 5.29%, 3.93% and 4.62%.
The like results for `c1ccc(C(c2cccs2)N2CCN(Cc3ccc(OCCCN4CCCCC4)cc3)CC2)cc1` (configuration not stated) were, in that order, 7.65%, 6.22% and 5.51%.
Consider `Oc1ccc(CCNc2nc(NCc3ccc4cc(Cl)ccc4c3)nc(N3CCNCC3)n2)cc1`, for which the inhibition is -0.16% in assay [1], 1.41% in assay [2] and 0.67% in assay [3].
On to `CCCC(C)Nc1nc(C)cc(N[C@@H](Cc2ccccc2)C(=O)NCc2ccc(C)cc2)n1` (some centres not stated), for which the results for the inhibition in assay [1], in assay [2] and in assay [3] were 9.97%, 9.09% and 4.86%, respectively.
As to `CS(=O)(=O)Nc1cccc(-c2cnc3[nH]cc(-c4cccc(CN)c4)c3c2)c1`, the results for the inhibition in assay [1], in assay [2] and in assay [3] were 4.77%, 3.29% and 3.74%, respectively.
With `COc1ccc(Cn2cncc2CN(CCC(C)C)C(=O)c2ccc(Cl)nc2Cl)cc1`, the inhibition worked out at 2.52% in assay [1], 2.14% in assay [2] and 2.49% in assay [3].
Consider `Cc1cc(N)c2cc(NC(=O)c3ccc4ccccc4c3)ccc2n1`, for which the inhibition in assay [1] worked out at 3.68%; in assay [2], 4.64%; in assay [3] it was 3.57%.
In the case of `O=c1cc(NCCCNCc2sc(Br)nc2Br)[nH]c2ccccc12`, the inhibition in assay [1] is 3.62%; in assay [2], 4.14%; in assay [3], 4.34%.
As for `O=C1c2ccccc2C(=O)N1c1ccc(S(=O)(=O)N2CCOCC2)cc1`, the inhibition in assay [1] turned out to be 8.7%; in assay [2], 6.66%; in assay [3] it was 8.08%.
Regarding `Cn1nc(-c2ccc(NC(=O)Nc3cc(C(F)(F)F)ccc3F)c(F)c2)c2cnc(NCCCn3ccnc3)nc21`, the inhibition is -0.19% in assay [1], -1.5% in assay [2] and 0.5% in assay [3].
Take `O=C(Nc1ccccc1)N(Cc1ccc(-c2cccc(CNC3CCCC3)c2)cc1)C1CCN(Cc2ccccc2)CC1`: the inhibition in assay [1] came out at 0.97%; in assay [2] it was 1.4%; in assay [3] it was 1.42%.
As to `Nc1nc(N)c2c(ccc3c2ccn3Cc2ccc(-c3ccccc3)cc2)n1`, the inhibition in assay [1], in assay [2] and in assay [3] was 113% in each case.
As for `CC(C)N1CCC(N(Cc2ccc(-c3ccc(C(F)(F)F)cc3)cc2)C(=O)Cn2c(SCc3cccc(F)c3F)cc(=O)c3c2CCC3)CC1`, the inhibition was 4.88% in assay [1], -0.24% in assay [2] and -3.84% in assay [3].
For `CC(C)n1c(C2CCN(CC3CCN(C(=O)/C=C/c4ccc(Cl)c(Cl)c4)CC3)CC2)nc2ccccc21`, the values for the inhibition in assay [1], in assay [2] and in assay [3] were 0.12%, -1.72% and -0.72%, respectively.
The like results for `Cc1ccc(O)cc1Nc1c(C(N)=O)cnc2ccc(-c3cncs3)cc12` were, in that order, -2.06%, -0.39% and -1.28%.
In the case of `COc1ccccc1C1CCN(C2CCC(NC(=O)c3cc4cc(C(C)C)ccc4[nH]3)CC2)CC1` (configuration not stated), the results for the inhibition in assay [1], in assay [2] and in assay [3] were -0.19%, 0.03% and 9.55%, respectively.
As for `C=C[C@]1(C)C[C@@H](OC(=O)NC(=O)C2CCN(C(=O)CSc3ccccc3)CC2)[C@]2(C)[C@H](C)CC[C@]3(CCC(=O)[C@H]32)[C@@H](C)[C@@H]1O`, the inhibition in assay [1] was 10.2%; in assay [2], 11.6%; in assay [3], 5.56%.
In the case of `Cc1sc2cc(Cl)cc(Cl)c2c1S(=O)(=O)Nc1ccc2nccc(N3CCNCC3)c2c1`, the inhibition was -1.42% in assay [1], -0.22% in assay [2] and -0.24% in assay [3].
For `CC(C)c1ccc(Cn2cc(-c3ccncc3)c3cc(OCc4ccccc4)ccc32)cc1`, the results for the inhibition in assay [1], in assay [2] and in assay [3] were 0.76%, 0.58% and 2.49%, respectively.
As to `COc1ccc(C(=O)C2CCN(CCCCNC(=O)c3ccc(NC(=O)c4cc(Cl)cc(Cl)c4)cc3)CC2)cc1`, the inhibition came out at 3.02% in assay [1], 4.08% in assay [2] and 2.05% in assay [3].
On to `[O-][s+]1nc(NCCCN(Cc2cccs2)c2ccccn2)c(NCc2ccccc2)n1` (configuration not stated), for which the inhibition in assay [1] was -1.34%; in assay [2] it was 0.68%; in assay [3] it was -1.82%.
Regarding `Cc1ccc(C2=NNC3(S2)C(=O)Nc2ccc(C)cc23)cc1` (configuration not stated), the inhibition is -2.4% in assay [1], 2.71% in assay [2] and 3.44% in assay [3].
On the same counts, the results for `Nc1ncc(-c2cn[nH]c2)cc1-c1nc2ccc(F)cc2[nH]1` are 2.58%, 3.29% and 1.99%.
For the compound `COC(=O)Nc1cc(C(F)(F)F)ccc1N1CCCC(NS(=O)(=O)c2ccc(C(C)(C)C)cc2)C1` (configuration not stated), the values for the inhibition in assay [1], in assay [2] and in assay [3] were 10%, 12.2% and 7.77%, respectively.
Take `CCN(CC)CC(O)Cc1c2ccc([N+](=O)[O-])cc2nc2cc(OC)c(OC)cc12` (configuration not stated): the inhibition in assay [1] was 0.42%; in assay [2], 1.89%; in assay [3] it was -1.11%.
As to `CCN(CC)CCCN(Cc1ccc(-c2ccc(C(F)(F)F)cc2)cc1)C(=O)Cn1c(SCc2cccc(F)c2F)cc(=O)c2ccccc21`, the inhibition in assay [1] is 2.74%; in assay [2], 2.63%; in assay [3] it was 2.46%.
In the case of `O=C(Nc1cccc(CN2CCCN(Cc3cccc(Cl)c3)CC2)c1)c1ccc(Br)cc1`, the inhibition is 7.66% in assay [1], 7.39% in assay [2] and 9.96% in assay [3].

Source of the values: ChEMBL document CHEMBL3433997, “St. Jude Leishmania screening dataset” (2016).
